PubChem BioAssay AID1159580 (chemical genetic matrix, 2015)
“And” between values parts separate entries of the source, which are not always exact repeats. Equal values may be shown once. The whole screen tested about 5,500 compounds, of which about 2,000 (36%) were called active. Inconclusive results (about 18%) are left out. Rule as the data show it: active = normalized growth mostly below about 0.91 (no sharp cut-off); inconclusive = no clear call, values can overlap the other calls; inactive = mostly above about 0.92. Some of the results follow.

Assay: chemical genetic growth profiling, strain panel (AID 1159580);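 also: tested at 20 µM; growth read once vehicle control cultures reached saturation at 30 °C; 1 = growth at the plate median or of vehicle wells; lower values mean less growth of the strain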
Details: S. cerevisiae deletion strains, growth OD

Measured: normalized growth

COC(=O)NC(=S)Nc1ccccc1NC(=S)NC(=O)OC
active: locus YDR392W, strain spt3, stronger effect = lower value 0.724 | locus YER155C, strain BEM2 (second series), stronger effect = lower value 0.753
inactive: locus YAL013W, strain DEP1, stronger effect = lower value 1 | locus YAL021C, strain ccr4, stronger effect = lower value 0.92 | locus YAL026C, strain drs2, stronger effect = lower value 0.975 | locus YAL030W, strain snc1, stronger effect = lower value 0.986 | locus YBL061C, strain skt5, stronger effect = lower value 0.99 | locus YBR009C, strain hhf1, stronger effect = lower value 0.973 | locus YBR021W, strain FUR4, stronger effect = lower value 1.02 | locus YBR023C, strain chs3, stronger effect = lower value 0.966 | locus YBR171W, strain sec66, stronger effect = lower value 0.974 | locus YBR229C, strain ROT2, stronger effect = lower value 1 | locus YBR231C, strain swc5, stronger effect = lower value 1 | locus YBR279W, strain paf1, stronger effect = lower value 0.983 | locus YCL011C, strain gbp2, stronger effect = lower value 0.978 | locus YCL016C, strain dcc1, stronger effect = lower value 0.974 | locus YCL029C, strain bik1, stronger effect = lower value 1.03 | locus YCL069W, strain vba3, stronger effect = lower value 0.978 | locus YCR088W, strain abp1, stronger effect = lower value 0.975 | locus YDL005C, strain med2, stronger effect = lower value 0.963 | locus YDL035C, strain GPR1, stronger effect = lower value 0.992 | locus YDL040C, strain nat1, stronger effect = lower value 0.973 | locus YDL074C, strain BRE1, stronger effect = lower value 1.03 | locus YDL101C, strain DUN1, stronger effect = lower value 1.02 | locus YDL134C, strain PPH21, stronger effect = lower value 1 | locus YDL185W, strain tfp1, stronger effect = lower value 1 | locus YDL192W, strain arf1, stronger effect = lower value 1.01 | locus YDR001C, strain nth1, stronger effect = lower value 0.976 | locus YDR069C, strain doa4, stronger effect = lower value 0.909 | locus YDR101C, strain arx1, stronger effect = lower value 1.01 | locus YDR137W, strain rgp1, stronger effect = lower value 0.945 | locus YDR150W, strain NUM1, stronger effect = lower value 0.996 | locus YDR159W, strain sac3, stronger effect = lower value 0.969 | locus YDR162C, strain NBP2, stronger effect = lower value 1.01 | locus YDR195W, strain ref2 1.04 | locus YDR297W, strain sur2, stronger effect = lower value 0.984 | locus YDR318W, strain mcm21, stronger effect = lower value 1.02 | locus YDR334W, strain swr1, stronger effect = lower value 0.972 | locus YDR335W, strain msn5, stronger effect = lower value 0.97 | locus YDR388W, stronger effect = lower value 1.02 | locus YDR502C, strain sam2, stronger effect = lower value 0.993 | locus YEL003W, strain gim4, stronger effect = lower value 0.959 | locus YEL037C, strain rad23, stronger effect = lower value 0.973 | locus YEL061C, strain CIN8 (second series), stronger effect = lower value 0.979 | locus YEL061C, strain CIN8, stronger effect = lower value 0.996 | locus YER015W, strain faa2, stronger effect = lower value 0.981 | locus YER016W, strain bim1, stronger effect = lower value 0.963 | locus YER110C, stronger effect = lower value 1.02 | locus YER111C, strain swi4, stronger effect = lower value 0.958 | locus YER155C, strain BEM2, stronger effect = lower value 1.01 | locus YER167W, strain BCK2, stronger effect = lower value 0.977 | locus YFR010W, strain ubp6, stronger effect = lower value 0.984 | locus YGL078C, strain dbp3, stronger effect = lower value 0.982 | locus YGL086W, strain mad1, stronger effect = lower value 0.997 | locus YGL167C, strain pmr1, stronger effect = lower value 0.976 | locus YGL173C, strain kem1, stronger effect = lower value 0.985 | locus YGL227W, strain vid30, stronger effect = lower value 0.977 | locus YGL240W, strain doc1, stronger effect = lower value 0.972 | locus YGL248W, strain PDE1, stronger effect = lower value 1.01 | locus YGL253W, strain hxk2, stronger effect = lower value 1 | locus YGR078C, strain PAC10, stronger effect = lower value 0.996 | locus YGR135W, strain pre9, stronger effect = lower value 1 | locus YGR229C, strain SMI1, stronger effect = lower value 0.986 | locus YGR252W, strain gcn5, stronger effect = lower value 0.981 | locus YHR013C, strain ard1, stronger effect = lower value 0.886 | locus YHR027C, strain rpn1, stronger effect = lower value 0.985 | locus YHR030C, strain SLT2, stronger effect = lower value 0.997 and 0.983 | locus YHR079C, strain IRE1 (second series), stronger effect = lower value 1.02 | locus YHR079C, strain IRE1, stronger effect = lower value 0.938 | locus YHR094C, strain hxt1, stronger effect = lower value 1.01 | locus YHR129C, strain ARP1, stronger effect = lower value 1.01 | locus YHR142W, strain chs7, stronger effect = lower value 0.943 | locus YHR200W, strain rpn10, stronger effect = lower value 1.01 | locus YIL066C, strain RNR3, stronger effect = lower value 1.01 | locus YIL073C, strain SPO22, stronger effect = lower value 0.999 | locus YIL125W, strain kgd1, stronger effect = lower value 0.998 | locus YIR030C, strain dcg1, stronger effect = lower value 1.02 | locus YJL092W, strain hpr5, stronger effect = lower value 0.977 | locus YJL095W, strain BCK1 (second series), stronger effect = lower value 0.978 | locus YJL095W, strain BCK1, stronger effect = lower value 1.04 and 0.967 | locus YJL115W, strain asf1, stronger effect = lower value 0.966 | locus YJL129C, strain trk1, stronger effect = lower value 0.939 | locus YJL134W, strain LCB3, stronger effect = lower value 1 | locus YJL154C, strain vps35, stronger effect = lower value 0.963 | locus YJL164C, strain tpk1, stronger effect = lower value 0.965 | locus YJL166W, strain qcr8, stronger effect = lower value 0.979 | locus YJL168C, strain set2, stronger effect = lower value 1.02 | locus YJL187C, strain SWE1 (second series), stronger effect = lower value 1.04 | locus YJL187C, strain SWE1, stronger effect = lower value 0.986 | locus YJR043C, strain POL32, stronger effect = lower value 1.04 | locus YJR066W, strain TOR1, stronger effect = lower value 0.87
